Results as given in PubChem BioAssay (NCATS).
Results filed as inconclusive are left out. A call without a number means that no potency is given here. The source made the active and inactive calls. Calls follow the shape of the full dose curve.

Assay: Cytotoxicity counterscreen for inhibitors of SARS-CoV-2 cell entry (AID 1645845); also: nearly all actives have a fitted effect of over 50% in size
Settings: cell viability (SARS-CoV-2 entry assay cells); series mostly up to 57.1 µM; activity change, negative = cytotoxicity: at the top concentration
Outline: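 After a 15 min room-temperature ATPLite 1step step, luminescence reflected ATP remaining in HEK293-ACE2 cells exposed to compound for 1 h plus 48 h at 37 C, with percent activity set by cell and no-cell controls.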
Potency is read from the fitted curve at half-maximal effect.

Row | Compound | Potency | activity change, negative = cytotoxicity | outcome
1 | C=C1C(=O)O[C@H]2C[C@H](C)C(/C=C/C(C)=O)=CC[C@H]12 | 31.6 µM (active) | – | –
2 | Cc1ccc(-n2nc(C(C)(C)C)cc2NC(=O)NCc2cc(F)ccc2Oc2ccc3c(cnn3CCO)c2)cc1 | – | -20.8% (inactive) | –
3 | COc1cc(N2CCN(C)CC2)ccc1Nc1ncc2c(n1)N(C)c1ccccc1C(=O)N2 | – | – | inactive
4 | Cn1nccc1Nc1nccc(-c2cc3c(s2)C(C)(C)N(CCN2CCOCC2)C3=O)n1 | – | – | inactive
5 | Cc1nc(-c2cccnc2)sc1C(=O)Nc1ccccc1-c1cn2c(CN3CCOCC3)csc2n1 | – | – | inactive
6 | CNS(=O)(=O)c1ccc2c(c1)/C(=C/c1[nH]c3c(c1CCCN1CCN(C)CC1)CCCC3)C(=O)N2 | – | – | inactive
